The results in this text go back to PubChem BioAssay AID2280 (The Scripps Research Institute Molecular Screening Center, 2010).

Screen size: about 320,000 compounds; about 1,400 (0.44%) were called active.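 How the source made its calls: active means percent inhibition above a per-plate cutoff, the plate mean of test compounds plus 3 SD (cut at about 30% in these data); inactive means the rest.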 The entries come from a sample that favours actives as a whole.

Female germline-specific tumor suppressor gld-1 (Caenorhabditis elegans), sequence (Q17339 whole entry, looked up): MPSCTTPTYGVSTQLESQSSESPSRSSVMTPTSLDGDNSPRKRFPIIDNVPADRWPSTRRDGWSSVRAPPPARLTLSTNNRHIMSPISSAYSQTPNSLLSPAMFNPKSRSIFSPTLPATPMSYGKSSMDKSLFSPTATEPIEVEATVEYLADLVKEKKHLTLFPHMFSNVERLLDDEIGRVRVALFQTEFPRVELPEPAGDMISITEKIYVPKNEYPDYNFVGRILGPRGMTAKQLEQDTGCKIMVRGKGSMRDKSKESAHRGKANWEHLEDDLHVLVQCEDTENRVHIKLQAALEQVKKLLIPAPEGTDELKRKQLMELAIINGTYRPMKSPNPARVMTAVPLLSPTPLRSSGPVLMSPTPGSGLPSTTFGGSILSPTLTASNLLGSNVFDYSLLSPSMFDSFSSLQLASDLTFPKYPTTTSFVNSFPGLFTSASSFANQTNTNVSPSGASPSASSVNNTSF

This experiment addresses Female germline-specific tumor suppressor gld-1 (Caenorhabditis elegans) (UniProt Q17339). Nature of the experiment: GLD-1/TGE RNA complex disruptors, primary screen, biochemical, fluorescence polarization (AID 2280).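 Further: 0% = DMSO wells with GLD-1 and probe and 100% = wells lacking GLD-1.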 To be noted: purified GLD-1 + fluorescein TGE RNA, at 5.96 µM, active compounds read high.
In general, inhibition refers to the relative decrease from the control value, in per cent. Consider `O=C(COC(=O)C1CC2CCCC(C1)C2=O)NC(=O)c1ccccc1` (stereo unspecified), for which the inhibition is 0.04% (inactive).

As for `CC(NC(=O)c1ccco1)c1ccc2c(c1)OCO2` (stereo unspecified), the inhibition was -0.47% (inactive).

As for `Cc1nn(C)cc1C(=O)c1ccccc1`, the inhibition is 1.39% (inactive).

Consider `O=c1[nH]c(=O)c2nc3ccccc3nc2[nH]1`, for which the inhibition is 48.7% (active).

With `COCCn1c(N)c(NCc2ccccc2)c(=O)[nH]c1=O`, the inhibition is 94.7% (active).

As to `COc1ccccc1C1CCN(c2ccc([N+](=O)[O-])cn2)CC1`, the inhibition is 3.13% (inactive).

On to `Cc1ccc(O)c(NC(=O)c2cc(-c3ccco3)on2)c1`, for which the inhibition is 1.89% (inactive).

Turning to `CCCCc1ccc(S(N)(=O)=O)cc1`, the inhibition was 6.14% (inactive).

With `CC(C(=O)NCC1CCCCC1)N(C)Cc1cccc(Cl)c1` (stereo unspecified), the inhibition is 4.56% (inactive).

Consider `CC1CCCCC1NC(=O)COC(=O)Cc1ccc(Cl)cc1` (stereo unspecified), for which the inhibition is 0.1% (inactive).

For the compound `Cc1ccc(S(=O)(=O)Nc2nc(CN3CCOCC3)nc3sc(C)c(C)c23)cc1`, the inhibition is -15.1% (inactive).

With `COc1ccc(C2C(C#N)=C(N)N(c3ncn[nH]3)C3=C2C(=O)CCC3)cc1` (stereo unspecified), the inhibition is 2.28% (inactive).

For `CN(C(=O)COC(=O)c1cc(-c2ccco2)nc2ccccc12)C1CCS(=O)(=O)C1` (stereo unspecified), the inhibition was 24.7% (inactive).

As for `CCOC(=O)c1ccccc1CN1C(=O)c2ccccc2S1(=O)=O`, the inhibition is 1.98% (inactive).

For the compound `COc1cc(S(=O)(=O)N2CCN(C(=O)C3CC3)CC2)ccc1NC(C)=O`, the inhibition was 3.97% (inactive).

For the compound `CC(C)[C@H](NC(=O)N1CCn2c1nc1ccccc12)C(=O)NC1CC1`, the inhibition was -3.08% (inactive).

As for `Cc1csc(/N=C/N(C)C)c1C#N`, the inhibition is 7.85% (inactive).

Consider `COC(=O)CCCC1=CC2=C(c3ccccc3)C(=O)C(C)(OC(=O)C3CCCC3)C(=O)C2=CN1c1ccc(OC)cc1` (stereo unspecified), for which the inhibition is 7.24% (inactive).

For `CN(CCOc1ccccc1)C(=O)c1cc(-c2ccco2)nc2ccccc12`, the inhibition was 44.1% (active).

For `CC(C)(C)CN1CCNC(=O)C1CC(=O)NC1Cc2ccccc2C1` (stereo unspecified), the inhibition was 8.53% (inactive).

As for `CCOC(=O)c1cc2n(c1N)-c1ccccc1C2=O`, the inhibition is 117% (active).

Regarding `CCOc1ccc(NC(=O)CSc2ncnc3c2sc2ccccc23)cc1`, the inhibition was 7.48% (inactive).

As to `CCNS(=O)(=O)c1ccc(CCC(=O)N2CCN(c3cc(Cl)ccc3C)CC2)cc1`, the inhibition was 1.35% (inactive).

Take `COCCn1c(N)c(N(Cc2ccccc2)C(=O)C2CCCCC2)c(=O)[nH]c1=O`: the inhibition was 7.47% (inactive).

On to `CC(=O)c1nnn(-c2ccc(Cl)cc2C#N)c1C`, for which the inhibition is 2.27% (inactive).

As for `CCCn1c(C(C)Nc2nc(-c3ccc(C)cc3)cs2)nc2cc(Cl)c(N3CCCCC3)cc21` (stereo unspecified), the inhibition was 2.12% (inactive).

`COc1ncnc2c1N=C1CC(C)(C)CC(N)=C1S2`: the inhibition was 112% (active).

As for `Nc1nonc1-c1nc2ccccc2n1Cc1ccc(F)cc1`, the inhibition is 1.28% (inactive).

With `CNC(=O)c1[nH]cnc1C(=O)N[C@@H](CC(C)C)C(=O)OCc1ccccc1`, the inhibition was 10.1% (inactive).

As to `CC(C)CCn1c(=O)c2c(nc3n2CCCN3Cc2ccccc2)n(C)c1=O`, the inhibition was 2.24% (inactive).

On to `Cc1ccc(OCC(=O)Nc2ccc(C(=O)O)cc2NC(=O)COc2ccc(C)c(C)c2)cc1C`, for which the inhibition is 8.42% (inactive).

For the compound `Cc1cccc(N2C(=O)SC(SC(=Nc3ccccc3)Nc3ccccc3)C2=O)c1` (stereo unspecified), the inhibition was 10.3% (inactive).

As to `CN(Cc1ccc(F)cc1)C(=O)CN1C(=O)c2ccccc2S1(=O)=O`, the inhibition was -0.45% (inactive).

As to `NS(=O)(=O)c1ccc(NC(=O)COC(=O)c2c3c(nc4ccccc24)/C(=C\c2ccc4c(c2)OCO4)CCC3)cc1`, the inhibition is 105% (active).

For `O=C1NC[C@@H](c2ccccc2)OC(=O)[C@H](Cc2ccc(F)cc2)CC/C=C/C[C@H]1CC(=O)N(CCO)Cc1ccccc1`, the inhibition is 3.17% (inactive).

On to `Cc1cc2ccccc2n1CCC(=O)O`, for which the inhibition was 50.2% (active).

Take `COc1cccc(-n2c(SCC(=O)NC3CCS(=O)(=O)C3)nc3ccccc3c2=O)c1` (stereo unspecified): the inhibition was 1.53% (inactive).

Consider `CC(c1cccnc1)N(CCN(C)C)C(=O)Nc1ccc(Cl)c(Cl)c1` (stereo unspecified), for which the inhibition was -1.61% (inactive).

Turning to `C=CCC(NC(=O)Cc1ccccc1)C(=O)NCCC` (stereo unspecified), the inhibition is -2.12% (inactive).

Take `COc1cccc(Nc2ncccc2C(=O)O)c1`: the inhibition was 3.26% (inactive).

`COC(=O)C1=CN(Cc2ccc(OC)cc2)C=C(C(=O)OC)C1c1ccc(O)c(OC)c1`: the inhibition was 4.18% (inactive).

`O=C(CN1CCOC1=O)N1CCCC(Nc2ccc(F)c(F)c2)C1` (stereo unspecified): the inhibition was -0.97% (inactive).

Regarding `CNC(=S)NNC(=O)c1cccn(Cc2ccccc2)c1=O`, the inhibition was 3.04% (inactive).

Take `O=C(c1cnccn1)N1CCN(S(=O)(=O)c2cccc(Cl)c2)CC1`: the inhibition was 3.23% (inactive).

For the compound `Cc1ccc(C(=O)NC(=S)Nc2ccccc2C)cc1`, the inhibition is -1.38% (inactive).

Consider `CCN1CCC2(CC1)N=C(c1ccc(F)cc1)C(=S)N2C(=O)c1ccc(C)cc1`, for which the inhibition was 7.8% (inactive).

For `C=C1CCN([C@@H](Cc2ccccc2)C(=O)N2CCOCC2)S(=O)(=O)c2ccccc21`, the inhibition was 39.9% (active).

On to `CCCCN(C(=O)CSCC(=O)Nc1ccc(OC)cc1)c1c(N)n(CCC)c(=O)[nH]c1=O`, for which the inhibition was 4.96% (inactive).

As for `COCCOC(=O)c1sc(=S)n(CCOC)c1N`, the inhibition is 65.8% (active).

For the compound `FC(F)(F)c1cccc(Nc2ncnc3ccccc23)c1`, the inhibition was 8.73% (inactive).

Regarding `COc1ccc(Nc2nc(-c3cccnc3)nc3ccccc23)cn1`, the inhibition was 100% (active).

With `Cc1ccc(/C=N/NC(=O)COc2ccccc2-c2ccccc2)cc1`, the inhibition is 52.5% (active).

For the compound `CC(OC(=O)c1ccc2noc(-c3ccccc3)c2c1)C(N)=O` (stereo unspecified), the inhibition was 6.97% (inactive).

In the case of `O=S(=O)(c1ccc(Cl)s1)N1CCC2(CC1)OCCO2`, the inhibition is -2.17% (inactive).

As for `CC[C@]1(O)C[C@@H]2CN(CCc3c([nH]c4ccccc34)[C@@](C(=O)OC)(c3cc4c(cc3OC)N(C)[C@H]3[C@@](O)(C(=O)OC)[C@H](OC(C)=O)[C@]5(CC)C=CCN6CC[C@]43[C@@H]65)C2)C1`, the inhibition is 35.9% (active).

For the compound `COc1ccccc1C(=O)Nc1nc2nc(-c3ccccc3)cc(=O)n2[nH]1`, the inhibition is 0.62% (inactive).
